# In PubChem BioAssay AID1645875 (National Center for Advancing Translational Sciences (NCATS), 2021):
# Inconclusive results are not listed. Calls of active or inactive are those of the source. Calls come from the whole dose curve; as a rule, active = well fitted inhibition curve with a large enough effect; inconclusive = small, poorly fitted or top-dose-only effect; inactive = no such curve, though single readings can be large or run the other way.
# Target: N-terminal Xaa-Pro-Lys N-methyltransferase 1 (Homo sapiens) (UniProt Q9BV86)
# Experiment: Orthogonal qHTS for Inhibitors of N-terminal methyltransferase 1 (NTMT1): ThioGlo Assay
# Settings: NTMT1 SAHH-coupled ThioGlo fluorescence, 30 min; series mostly up to 84.5 µM
# Text: Assay Submitter (PI): Rong Huang Ph.D. Purdue University, West Lafayette, IN 47907 The N-terminal methytransferase 1 is the first methyltransferase that methylates protein alpha-N-amines and plays an important role in regulating cell mitosis, chromatin interactions and DNA repair. It is observed to be over-expressed in various cancer patient tissues like malignant melanoma and colorectal cancer tissues. Knockdown of NTMT1 in cancer cells causes cell mitotic defects and enhances sensitivity to DNA damaging chemotherapeutics. […] These critical cellular processes in which NTMT1 is implicated, coupled with emerging links to cellular dysfunction, strengthen the inference that NTMT1 is a compelling novel anticancer target. Progress have been made in understanding the molecular properties of NTMT1 and the biological consequences of protein alpha-N-terminal methylation, but there are no specific small molecule probes available for NTMT1 to fully characterize its MTase activity. To address this unmet need, a panel of assay is created and established to enable quantitative high-throughput screening (qHTS) for novel, potent, and selective small molecule NTMT1 inhibitors. Two orthogonal qHTS that use different reagents (ThioGlo vs. MTaseGlo) are developed for primary robotic screening against the NCATS chemical library of more than 400,000 small molecules. Identified inhibitors are reacquired, validated, and further characterized. […] Early Translation Branch (ETB) National Center for Advancing Translational Sciences (NCATS) National Institute of Health (NIH)
# Materials: NTMT1 enzyme, substrate SPKRIA, control peptide RCC1-6 is provided by the Huang laboratory. MTaseGlo Assay: PROTOCOL TABLE; SEQUENCE No. (e.g., 1, 2, 3, etc.); […] (e.g., Cells, Incubation, Reagent, etc.); VALUE; DESCRIPTION 1; Enzyme; 3 uL; Dispense enzyme mixture (final concentrations of 125 nM NTMT1) into Greiner 1536-well black / solid bottom assay plate (Greiner Bio One, Monroe, NC). 2; Compounds; 23 nL; Compounds (at various concentration) and 1uM final concentration of RCC1-6 (SPKRIA) control were transferred via a Kalypsys Pin Tool (Wako USA) equipped with a 1536-slotted pin array (Wako Automation, Richmond, VA). 3; Incubation; 1 min; Incubate at room temperature. 4; Substrate; 1 uL; Dispense 1 uL of substrate solution (100uM SAM, 10uM SAHH, 15uM ThioGlo3 final concentration) was added to the wells bringing the final assay volume to 4uL. The assay plate was covered with metal lids. 5; Detection; Fluorescence; Initial fluorescence readout (background signal) was detected using the ViewLux microplate imager with an excitation filter of 340 nm and 450 nm emission filter. 6; Incubation; 30 min; Assay plates were incubation at room temperature in the dark. 7; Detection; Fluorescence; Final fluorescence readout was detected using the ViewLux microplate imager with an excitation filter of 340 nm and 450 nm emission filter. The data was normalized to the background fluorescence.
# Chain of N-terminal Xaa-Pro-Lys N-methyltransferase 1 (Homo sapiens) (Q9BV86 whole entry, looked up): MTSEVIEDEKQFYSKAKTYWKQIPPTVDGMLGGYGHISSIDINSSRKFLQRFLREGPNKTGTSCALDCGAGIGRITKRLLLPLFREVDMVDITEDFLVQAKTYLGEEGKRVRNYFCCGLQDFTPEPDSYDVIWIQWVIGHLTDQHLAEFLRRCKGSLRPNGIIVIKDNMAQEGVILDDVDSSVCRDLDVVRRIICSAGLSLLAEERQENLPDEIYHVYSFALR
row,SMILES,Potency
1,Cc1ccnc(NC(=S)N2CCN(c3cc(C(F)(F)F)cc(C(F)(F)F)c3)CC2)c1,4.35 µM (active)
2,CC(C)c1cc2c(c(O)c1O)[C@@]13CCCC(C)(C)[C@@H]1[C@H](OC3=O)C2=O,9.67 µM (active)
3,COc1cc2c(NC3CCN(CC4CCCCC4)CC3)nc(N3CCCN(C)CC3)nc2cc1OCCCN1CCCCC1,43.5 µM (active)
4,OCCn1cc(-c2cnc3nnn(Cc4ccc5ncccc5c4)c3n2)cn1,17.5 µM (active)
5,OCc1ccc(-c2ccc(-c3ccc(CO)s3)o2)s1,19.2 µM (active)
6,COc1cc(N2CCC(N3CCN(C)CC3)CC2)ccc1Nc1ncc(Cl)c(-c2c[nH]c3ccccc23)n1,17.5 µM (active)
7,O=C(Nc1ccccc1)c1ccc(Nc2nnc(-c3ccc(O)cc3)c3ccccc23)cc1,27.8 µM (active)
8,Cc1cc(O)c2c(c1)C(=O)c1cc(O)cc(O)c1C2=O,27.4 µM (active)
9,COc1cc2c(NC3CCN(C(C)C)CC3)nc(N3CCCN(CC4CCCCC4)CC3)nc2cc1OCCCN1CCCCC1,inactive
10,Fc1cc(-c2cccc3ncc(-c4cnn(C5CCNCC5)c4)nc23)cc(F)c1CN1CCOCC1,34.5 µM (active)
11,COc1cc2c(NC3CCN(CC4CCCCC4)CC3)nc(N3CCCN(C(C)C)CC3)nc2cc1OCCCN1CCCCC1,12.3 µM (active)
12,Cc1cnc(Nc2ccc(F)cc2Cl)nc1-c1c[nH]c(C(=O)NC(CO)c2cccc(Cl)c2)c1 (stereo not given),6.22 µM (active)
13,COc1ccc(C2=Nn3c(nnc3-c3ccccc3C)SC2)cc1OC,34.5 µM (active)
14,CC(C)c1cc(CNc2nc(Nc3cc(C4CC4)[nH]n3)cc(N3CCN(C)CC3)n2)on1,7.84 µM (active)
15,Cc1cc(C)c2c(N)c(C(=O)NCc3ccc(Cl)cc3)sc2n1,inactive
16,O=C(/C=C/c1ccc(O)c(O)c1)OCCc1ccccc1,17.3 µM (active)
17,N#Cc1ccc(Nc2nc(-c3ccc(O)cc3O)cs2)cc1C(F)(F)F,49.4 µM (active)
18,COc1ccc(C2=Nn3c(nnc3-c3ccccc3Cl)SC2)cc1OC1CCCC1,inactive
19,Cc1cc(N2CCOCC2)cc2[nH]c(-c3c(NC[C@@H](O)c4cccc(Cl)c4)cc[nH]c3=O)nc12,13.9 µM (active)
20,CN(C)c1ccc(Nc2nc(N)n(C(=O)c3c(F)cccc3F)n2)cc1,4.94 µM (active)

row,SMILES,Potency
1,Cc1ccc(NC(=O)N2CCN(c3nc(N)nc4sc(-c5cccnc5)nc34)CC2)cc1,24.8 µM (active)
2,FC(F)(F)c1cccc(N2CCN(C(=S)Nc3ccccn3)CC2)c1,1.54 µM (active)
3,COc1cc2c(NC3CCN(C(C)C)CC3)nc(N3CCCN(CC4CCCCC4)CC3)nc2cc1OCCCN1CCCC1,12.3 µM (active)
4,COc1cc2c(NC3CCN(C)CC3)nc(N3CCCN(C)CC3)nc2cc1OCCCCCN,30.8 µM (active)
5,CCNC(=O)c1noc(-c2cc(C(C)C)c(O)cc2O)c1-c1ccc(CN2CCOCC2)cc1,inactive
6,Cc1cc2c(c(=O)[nH]1)OC(C(O)CC(C)C)O2 (stereo not given),19.7 µM (active)
7,COc1cc2c(NC3CCN(CC4CCCCC4)CC3)nc(N3CCCN(C)CC3)nc2cc1OCCOCCN(C)C,inactive
8,COc1cc2c(NC3CCN(C(C)C)CC3)nc(N3CCCN(c4ccccc4)CC3)nc2cc1OCCCN1CCCC1,55.5 µM (active)
9,COc1ccc(C2=Nn3c(nnc3-c3ccccc3F)SC2)cc1OC1CCCC1,inactive
10,N.N.N.N.N.N.N.N.N.N.N.N.N.N.O.O.[Ru+4].[Ru+5].[Ru+5],34.5 µM (active)
11,O=C1NC(=O)/C(=C/c2ccc(-c3ccc(F)cc3O)o2)S1,30.8 µM (active)
12,COc1ccnc(NC(=S)N2CCN(c3cccc(Cl)c3Cl)CC2)c1,3.88 µM (active)
13,C[N+]1(C)CCC(OC(=O)C(c2ccccc2)c2ccccc2)CC1,2.74 µM (active)
14,COc1cc2c(NC3CCN(C(C)C)CC3)nc(N3CCCCCC3)nc2cc1OCCCN1CCCC1,38.8 µM (active)
15,O=C(O)c1ccnc2cc(-c3nc4ccccc4n3CCN3CCCCC3)sc12,55.5 µM (active)
16,Cc1cccc(C)c1OCC(N)C(C)C (stereo not given),1.54 µM (active)
17,COc1cc2c(NC3CCN(C(C)C)CC3)nc(N3CCCCC3)nc2cc1OCCOCCN(C)C,34.5 µM (active)
18,Cc1[nH]c(/C=C2\C(=O)Nc3cc(-c4ccccc4)ccc32)c(C)c1CCC(=O)O,9.87 µM (active)
19,Clc1ccc(Nc2nnc(Cc3ccncc3)c3ccccc23)cc1,62.2 µM (active)
20,Nc1ncnc2c1nc(N)n2[C@@H]1O[C@H](CO)[C@@H](O)[C@H]1O,27.8 µM (active)
